Unmarked numbers belong to inactive results.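 How the source made its calls: active means NADPH fluorescence slope more negative than the mean of all samples by about 3 SD, 99.7% confidence; inactive means the rest.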
Each compound was assayed against Voltage-gated potassium channel subunit beta-2 (Rattus norvegicus) (UniProt P62483) (assay: KvBeta positive modulators, primary screen, biochemical, NADPH fluorescence (AID 623;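 further: fluorescence intensity change per second fitted from 20 to 320 s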)). Details: Recombinant KvBeta, NADPH fluorescence decrease slope, 10 min; at 10 µM; active compounds read low.
Voltage-gated potassium channel subunit beta-2 (Rattus norvegicus), sequence (P62483 whole entry, looked up): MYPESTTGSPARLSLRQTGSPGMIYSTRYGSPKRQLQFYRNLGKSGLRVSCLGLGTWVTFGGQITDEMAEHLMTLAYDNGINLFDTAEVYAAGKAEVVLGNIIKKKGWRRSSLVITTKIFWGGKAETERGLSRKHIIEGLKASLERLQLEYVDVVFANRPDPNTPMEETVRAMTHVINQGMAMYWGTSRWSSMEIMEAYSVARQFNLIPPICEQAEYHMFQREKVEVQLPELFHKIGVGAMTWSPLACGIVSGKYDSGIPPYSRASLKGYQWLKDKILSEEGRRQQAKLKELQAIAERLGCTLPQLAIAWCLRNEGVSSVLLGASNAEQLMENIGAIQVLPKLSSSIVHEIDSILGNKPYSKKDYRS

Compound	NADPH fluorescence slope
Cc1nc(NS(=O)(=O)c2ccccc2)sc1NC(=O)OCCN(C)C	2.1e-06
Cn1c(=O)n(CCc2ccccc2)c(=O)c2c1ncn2Cc1ccccc1	-0.000139
CC(C)OC(=O)c1nn2c(C(F)(F)F)cc(-c3ccc(Br)o3)nc2c1Br	-4.3e-06
CCCc1nn(C)c2c1C(c1cccnc1)C(C#N)=C(N)O2 (stereo not given)	4.2e-08
Cc1ccccc1NC(=O)NCCc1nc2ccccc2[nH]1	-0.000294
Nc1c(Br)cc2oc(-c3ccccc3)nc2c1Br	-6.5e-05
CCCc1[nH]nc2c1C(c1c(C)nn(-c3ccccc3)c1Cl)C(C#N)=C(N)O2 (stereo not given)	-1.9e-06
COC(=O)c1c(NC(=O)c2nn(C)cc2Cl)sc2c1CCCC2	-3.5e-05
Cc1cc(=O)oc(C)c1C(=O)Nc1cccc2nonc12	-2.7e-05
CC(C)c1nc(N2CCOCC2)c(C#N)c2c1CCC2	3.3e-06
CCOC(=O)c1c(C)n(C)c2ccc(OC)c(NC(=O)CN3CCN(Cc4ccccc4)CC3)c12	-0.000147
CC(C)CC(NC(=O)OC(C)(C)C)C(=O)NCc1ccccc1 (stereo not given)	-0.000315
O=c1[nH]nc2n1CCCCC2	-0.000113
Cc1ccc(N(CN2C(=O)NC(C)(C)C2=O)CN2C(=O)NC(C)(C)C2=O)cc1	-9.5e-06
CC1CN(C2CCN(S(=O)(=O)c3ccc4ccccc4c3)CC2)CC(C)O1 (stereo not given)	-3.5e-05
CC(C)(C)C1CCC2(CC1)C(C#N)=C(SCC(=O)Nc1ccccc1)NC(=O)C2C#N (stereo not given)	9.2e-06
CCOC(=O)c1cc2c(=O)n3cccc(C)c3nc2n(Cc2cccnc2)c1=N	-0.000115
OC(CNCCCN1CCCCC1)COc1ccccc1 (stereo not given)	-7.1e-05
Cc1ccc(-c2ccccc2NC(=O)C2C3C=CC(C3)C2C(=O)O)o1 (stereo not given)	5.5e-06
Cn1c(=O)c2c3c(sc2n2c(SCC(N)=O)nnc12)CC(C(C)(C)C)CC3 (stereo not given)	6.2e-07

Compound	NADPH fluorescence slope
CCOc1cccc(-c2nn3c(-c4ccccn4)nnc3s2)c1	-4.9e-05
Cn1c(=O)n(C)c2cc(C(=O)c3ccccc3)ccc21	-6.3e-05
CCC(=O)OC1=C2C(=Nc3c(c(=O)n(C)c(=O)n3C)C2c2ccccc2)c2ccccc21 (stereo not given)	-5.2e-05
Cc1ccsc1C1NC(=O)c2c(sc3c2CCCC3)N1 (stereo not given)	-3.5e-05
CCCCc1ccc(NC(=O)CSC2=C(C#N)C(c3ccco3)C3=C(CCCC3=O)N2)cc1 (stereo not given)	-9.7e-05
CCCCNc1nc2c(c(=O)n(C)c(=O)n2C)n1Cc1cccc(OC)c1	-1.6e-05
Cc1c(CCC#N)c(N2CCCCC2)n2c(nc3ccccc32)c1C#N	-2.7e-05
CN(C)C/C(Cl)=C(\Cl)c1ccccc1	-6.5e-05
CC(C)Cc1nc(N2CCCCC2)c(C#N)c2c1CCC2	-3.4e-06
CCCCCc1nc2sc3c(c2c(=O)n1N)CCC3	-0.000102
CCOC(=O)Cn1c(SC)nc2sc3c(c2c1=O)CC(C)(C)OC3	-0.000276
Cc1ccc(SCc2nnc(N)s2)cc1	-5.4e-05
CC(C)Cc1nc(N2CCOCC2)c(C#N)c2c1CCC2	-1.9e-05
CCOc1ccc(Cn2c(O)cc(=O)[nH]c2=O)cc1	9.9e-06
Cc1ccc(S(=O)(=O)NC(=O)NCc2ccc3c(c2)OCO3)cc1	-0.000226
CCCCn1c(-c2ccc(Cl)cc2)nc2c(=O)n(C)c(=O)[nH]c21	-5.4e-06
CCCCNC(=O)C(C#N)c1nc2ccccc2nc1N1CCN(Cc2ccc3c(c2)OCO3)CC1 (stereo not given)	-1.5e-05
c1ccc(-c2nnc3sc(Cc4cccs4)nn23)cc1	-0.000133
CC(=O)C1=C(O)C(=O)N(c2cccc(C(=O)O)c2)C1c1ccc(F)cc1 (stereo not given)	-3.9e-05
Cc1ccc(OCc2nnc(NC(=O)c3ccco3)s2)c(C)c1	-1.3e-05
